# Laboratory results reported in PubChem BioAssay AID686978 (National Center for Advancing Translational Sciences (NCATS), 2013).
# Several values for one entry are separate records, joined by “and”; a condition that tells them apart may be missing. Equal values may be shown once. Hit rate of the full screen: of about 420,000 compounds, about 64,000 (15%) were called active. Inconclusive results (about 27%) are left out. Calls come from the whole dose curve; as a rule, active = well fitted inhibition curve with a large enough effect; inconclusive = small, poorly fitted or top-dose-only effect; inactive = flat fitted curve, though single readings scatter. A selection follows. Where a call stands in place of a potency, no number is given.
# Test: qHTS for Inhibitors of human tyrosyl-DNA phosphodiesterase 1 (TDP1): qHTS in cells in absence of CPT; note: nearly all actives have a fitted effect of over 55% in size
# Settings: DT40 Tdp1-/- hTDP1 cells, no CPT, ATP luminescence, 48 h; activity change, negative = growth inhibition: at 46.2 µM (top of the series)
# Procedure, shortened: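 DT40 Tdp1-/-;hTDP1 cells, no CPT (DMSO vehicle only), 400 cells/well; compounds pin-transferred; ≥48 hr, 37 °C; CellTiter-Glo 30 min RT dark, luminescence read.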
# Potency is the fitted concentration of half-maximal effect.
Structure (SMILES),Potency,"activity change, negative = growth inhibition"
CCN(C(=O)C1CCCN(c2nc(-c3ccc(OC)cc3)no2)C1)c1ccc(OC)cc1 (configuration not stated),20.6 µM (active),–
CNC(=O)c1ccc(-c2nc(CN3CCc4ccccc43)c(C)o2)cc1,20.6 µM (active),–
CCN(CC)S(=O)(=O)c1ccc(Cl)c(NC(=O)c2ccncc2)c1,inactive,–
CC(C)(C)NS(=O)(=O)c1ccc(NC(=O)NC2CCCCC2)cc1,inactive,–
Nc1ccc(C(=O)NCc2ccccc2)cc1,inactive,–
O=C(NCc1ccccc1)C1c2ccccc2OCC(=O)N1CCCN1CCOCC1 (configuration not stated),inactive,–
O=C(COc1ccccc1)NCCc1nc2ccccc2[nH]1,inactive,–
CCOC(=O)N1CCN(C(=O)C(C)NC(=O)c2ccco2)CC1 (configuration not stated),inactive,–
COc1ccccc1-c1nnc(SCC(=O)Nc2ccccc2)o1,inactive,–
CN1C(=O)c2ccccc2C(C(=O)NCCCN2CCCC2)C1c1c[nH]c2ccccc12 (configuration not stated),inactive,–
N#Cc1c(NC(=O)c2ccc(N3CCOCC3)c([N+](=O)[O-])c2)sc2c1CCCC2,6.51 µM (active),–
Cc1c(C(=O)NCc2ccccc2)cnn1-c1ccccc1,inactive,–
C=CCn1c(=O)n(C)c2c(=O)n(C)c(=O)n(C)c21,inactive,–
Cc1ccc(S(=O)(=O)CCC(=O)Nc2nnc(CC(C)C)s2)cc1,16.4 µM (active),–
COc1ccc(N2C(=O)NC(NS(=O)(=O)c3ccc(Cl)cc3)(C(F)(F)F)C2=O)cc1 (configuration not stated),inactive,–
C=CCC(NCCCO)c1cccc(OC)c1OC (configuration not stated),inactive,–
Cc1ccc(C)c(N2CCN(C(=O)CCCCn3c(=O)[nH]c4ccccc4c3=O)CC2)c1,20.6 µM (active),–
CN(CC(=O)NC1CCCCC1)S(=O)(=O)c1ccc(Br)s1,inactive,–
COc1cc(/C=C/c2ccc(/C=C/c3cc(OC)c(OC)c(OC)c3)cc2)cc(OC)c1OC,inactive,–
Cc1ccc(C)c(NC(=O)c2ccc3nccnc3c2)c1,inactive,–
COc1cc(Nc2nc(-c3ccc(OC)c(OC)c3)nc3ccccc23)cc(OC)c1,2.06 µM (active),–
Cc1ccc(/C=N\n2c(-c3ccccc3)n[nH]c2=S)s1,inactive,–

Structure (SMILES),Potency,"activity change, negative = growth inhibition"
COc1ccc(C(=O)NC2CC(C)(C)NC(C)(C)C2)cc1OC,inactive,–
Cc1ccc(NN=Nc2nc3c([nH]2)c(=O)n(C)c(=O)n3C)cc1,inactive,–
Nc1c(-c2ccc(F)cc2)cnn1C1CCS(=O)(=O)C1 (configuration not stated),inactive,–
CCCCNS(=O)(=O)CCNCc1ccccc1OC,inactive,–
COc1ccc(OCC(=O)NN2Cc3ccccc3C2=N)cc1,inactive,–
CCN(Cc1ccncc1)C(=O)c1cccc(S(=O)(=O)N2CCOCC2)c1,inactive,–
CCOc1ccc2c(=O)c(-c3ccc4c(c3)OCCCO4)c(C)oc2c1,13 µM (active),–
O=c1cc(COc2cccc(C(F)(F)F)c2)nc2sc3c(n12)CCCC3,inactive,–
COCCNc1ncnc2ccc(-c3ccccc3CN(C)C)cc12,inactive,–
CCOC(=O)/C(C#N)=C/c1cn(CCC(=O)O)nc1-c1ccc(Br)cc1,inactive,–
COCCn1c(N)c(NCc2ccccc2)c(=O)[nH]c1=O,inactive,–
Cc1ccc(S(=O)(=O)Nc2ccc3ncccc3c2)cc1,9.2 µM (active),–
CCCSc1nsc(N)n1,inactive,–
CS(=O)(=O)N1CCCCC1c1cc(C(=O)NCc2ccccc2)no1 (configuration not stated),inactive,–
COCCNC(=O)CCCN1C(=O)c2ccccc2Sc2ncccc21,inactive,–
O=C(CCC(=O)N1CCN(S(=O)(=O)c2ccccc2)CC1)NC1CCCc2ccccc21 (configuration not stated),inactive,–
CCCCn1c(N)c(N(CCC(C)C)C(=O)COC(=O)c2ccc(CC)cc2)c(=O)[nH]c1=O,inactive,–
O=C(Nc1ccccn1)C1CCN(S(=O)(=O)c2ccccc2)CC1,inactive,–
O=C(NCc1ccccc1Cl)NC(=O)c1csc([N+](=O)[O-])c1,inactive,–
O=C(NC1CCCCC1)c1cc(C2CC2)on1,inactive,–
O=C(c1ccc[nH]c1=S)N1CCN(S(=O)(=O)c2ccc(Br)cc2Cl)CC1,inactive,–
O=S(=O)(NN=C1CCCCCCC1)c1ccc(Br)cc1,inactive,–

Structure (SMILES),Potency,"activity change, negative = growth inhibition"
Cc1cccc(N(C(=O)Cn2nnc(-c3ccc(C)o3)n2)C(C(=O)NC2CCCC2)c2ccncc2)c1 (configuration not stated),inactive,–
O=C(c1ncn2c1c(=O)[nH]c1ccccc12)N1CCc2ccccc2C1,inactive,–
CCN1CCC(=NNC(=O)c2ccc(C)c([N+](=O)[O-])c2)CC1,inactive,–
COCCNC(=S)N1CCN(C)CC1,inactive,–
CCCCNC(=O)CSc1nc2n[nH]c(C)c2c(=N)n1-c1cccc(Cl)c1C,20.6 µM (active) and 9.2 µM (active),–
COc1ccc(-c2nnc3n2CCCCC3)cc1,inactive,–
CCOc1c2ccc(C(=O)NCc3ccc4c(c3)OCO4)cc2nn1C,inactive,–
Cc1cc(C(=O)NC2CC(C)(C)Cc3c2cnn3-c2ccccc2)n[nH]1 (configuration not stated),inactive,–
NS(=O)(=O)c1ccc(CCNC(=O)CN2C(=O)c3ccccc3S2(=O)=O)cc1,inactive,–
O=C(CN1CCOCC1)Nc1ccccc1,inactive,–
Cc1ccn(-c2cccc(-n3ccc(C)n3)n2)n1,inactive,–
COc1ccc(S(=O)(=O)N2CCN(C(C)C(=O)Nc3ccc(C(C)C)cc3)CC2)cc1 (configuration not stated),14.6 µM (active),–
CC1CCN(C(=O)c2ccc3c(=O)n4c(nc3c2)CCCCC4)CC1,inactive,–
COc1ccc(N2CCN(C(=O)[C@@H](NC(=O)c3cc(OC)cc(OC)c3)C(C)C)CC2)cc1,8.2 µM (active),–
O=C(/C=C/c1c(Cl)cccc1Cl)NCc1ccccc1,inactive,–
c1ccc(-c2ccc(OCCN3CCOCC3)cc2)cc1,inactive,–
CCCCNC(=O)C(C)N(CCN(C)C)C(=O)CCCCCN1C(=O)NC(c2ccc(Cl)cc2)C(C(=O)OCc2ccccc2)=C1C (configuration not stated),16.4 µM (active),–
O=C1CCC(C(=O)Nc2ccc(OC(F)F)cc2)N1 (configuration not stated),inactive,–
COc1ccc2sc(-c3ccc(N(C)C)cc3)c(C#CCO)c2c1,18.4 µM (active),–
COCc1cc(C)nc2sc3c(=O)n(-c4cccc5ccccc45)nnc3c12,inactive,–
CCN(CC)C(=O)CSc1nc2ccsc2c(=O)n1Cc1ccccc1Cl,23.1 µM (active),–
Cc1ccc(C(=O)c2ccc(N3CCN(C)CC3)c([N+](=O)[O-])c2)cc1,23.1 µM (active),–

Structure (SMILES),Potency,"activity change, negative = growth inhibition"
C[C@H](NC(=O)C1CCN(S(=O)(=O)c2ccccc2)CC1)C(=O)NCc1ccccc1,inactive,–
CN(c1ccccc1)c1nc(N)c([N+](=O)[O-])c(NCc2ccco2)n1,inactive,–
O=C(CN1C(=O)c2cccc3cccc(c23)C1=O)N1CCCCC1,inactive,–
Cc1cccc(NC(=O)CSc2nc3c(c(=O)[nH]2)CCC3)c1C,inactive,–
COc1cccc(CN2CCNC(=O)C2CC(=O)N(C)CCc2ccccn2)c1 (configuration not stated),inactive,–
Cc1cc(C(=O)OC(C)C(=O)Nc2cccc(S(=O)(=O)N3CCOCC3)c2)c(C)o1 (configuration not stated),inactive,–
COc1ccc(CNC(=O)C2=Cc3cccc(OC)c3OC2)cc1OC,inactive,–
COc1ccc(C(=O)Nc2sc(C)c(C)c2CN2CCOCC2)cc1,23.1 µM (active),–
COC(=O)c1cccc(NC(=O)c2cccc(N3C(=O)CCC3=O)c2)c1,inactive,–
Cc1[nH]n(-c2ccccc2)c(=O)c1/C=N/NC(=O)c1ccoc1C,1.84 µM (active),–
COc1ccc(Nc2ncc3c(n2)CCN(C(=O)OC(C)(C)C)C3)cc1,20.6 µM (active),–
COC(=O)C1=NN(c2ccccc2)C2C(=O)N(c3ccccc3OC)C(=O)C12 (configuration not stated),inactive,–
CC(=O)c1ccc(NC(=O)c2ccc(-n3cncn3)c([N+](=O)[O-])c2)cc1,inactive,–
CC1(Cc2cccc(C#N)c2)C(=O)Nc2ccc(-c3cccc(C(F)(F)F)c3)cc21 (configuration not stated),20.6 µM (active),–
O=C(CCn1nnnc1CN1CCOCC1)N1CCC(c2ccccc2Cl)C1 (configuration not stated),inactive,–
NS(=O)(=O)c1ccc(N2C(=O)C3C4CC(C(Br)C4Br)C3C2=O)cc1 (configuration not stated),inactive,–
CCCNC(=O)c1ccc(Cl)c(Cl)c1,inactive,–
CN(Cc1ccccc1Cl)C(=O)C1CCC(=O)N(CCc2cccc(F)c2)C1 (configuration not stated),inactive,–
O=C(COC(=O)c1ncc(Cl)c(Cl)c1Cl)NC1CCS(=O)(=O)C1 (configuration not stated),inactive,–
COc1ccc(/C=N/n2nnnc2N)cc1OC,inactive,–
CCCCC/C=C\CC1OC1CCCCCCCC(=O)O (configuration not stated),–,-12.2% [at 0.628 µM] (inactive)
C=CCCN(Cc1ccccc1)S(=O)(=O)c1ccccc1Br,inactive,–

Structure (SMILES),Potency,"activity change, negative = growth inhibition"
CCOC(=O)N1CCC(NC(=O)c2cnn3ccccc23)CC1,inactive,–
Cc1cc(NC(=O)COC(=O)COc2ccc(Cl)cc2C)c([N+](=O)[O-])cc1C,inactive,–
CN1CCN(C(=O)c2ccc(NC(=O)c3ccc(Br)o3)cc2)CC1,inactive,–
COc1ccc(CCNS(=O)(=O)c2ccc(F)cc2)cc1OC,inactive,–
COc1ccc(Cl)cc1NC(=O)CCN1CCOCC1,inactive,–
COc1ccc(OC)c(NC(=O)c2cc(-c3cc(F)ccc3OCC3CCCO3)n[nH]2)c1 (configuration not stated),9.2 µM (active),–
COc1cccc(CN(C)CC2CCCN(CCc3ccc(Cl)cc3)C2)c1OC (configuration not stated),20.6 µM (active),–
COc1ccc(CC(=O)Nc2cc(S(=O)(=O)N3CCCCC3)ccc2N2CCN(C)CC2)cc1,inactive,–
N#C/C(=C/c1ccc(-c2ccccc2[N+](=O)[O-])o1)C(=O)NCCN1CCCCC1,inactive,–
CCN1CCN(CC(=O)c2cc(OC)c(OC)c(OC)c2)CC1,inactive,–
CN1CCN(c2ccc(S(=O)(=O)N3CCCCC3)cc2NC(=O)Cc2ccccc2F)CC1,inactive,–
Cc1ccc(C)c(NC(=O)C2CCCN2C(=O)OC(C)(C)C)c1 (configuration not stated),inactive,–
COc1ccc(S(=O)(=O)N(CC(=O)N/N=C/c2ccccc2C(=O)O)c2ccccc2OC)cc1,inactive,–
CCOc1ccc(C2C3=C(CCCC3=O)N(CC(=O)O)C3=C2C(=O)CCC3)cc1,inactive,–
O=C(CCn1nnc2ccccc2c1=O)N[C@@H](Cc1c[nH]c2ccccc12)C(=O)O,inactive,–
Clc1ccc(C=NC23CN4CN(CN(C4)C2)C3)cc1,inactive,–
CCOc1ccc2nc(NCCNC(=O)C(C)(C)C)c(C)cc2c1,inactive,–
Cc1noc(C)c1C(=O)NC(C)c1ccc2c(c1)OCO2 (configuration not stated),inactive,–
Cc1cccc(CSc2nnc(NC(=O)CSc3nnc(C)s3)s2)c1,inactive,–
